Reference: PubChem BioAssay (Tox21)
Records with an inconclusive call do not appear. Unmarked numbers belong to inactive results. The source made the active and inactive calls. The call rests on the fitted dose curve.

biological target: Progesterone receptor (Homo sapiens) (UniProt P06401); assay: qHTS assay to identify small molecule agonists of the progesterone receptor (PR) signaling pathway (AID 1346784); conditions: PR-UAS-bla HEK293T, beta-lactamase FRET ratio, 16 h; series mostly up to 92.4 µM; activation: at the top concentration; further: nearly all actives have a fitted effect of over 30% in size
Source text: U.S. Tox21 Program National Center for Advancing Translational Sciences [NCATS] NIH Chemical Genomics Center [NCGC] U.S. Environmental Protection Agency [EPA] National Institutes of Environmental Health Sciences [NIEHS] National Toxicology Program [NTP] U.S. Food and Drug Administration [FDA] […] Endocrine disrupting chemicals (EDCs) and their interactions with steroid hormone receptors like PR causes disruption of normal endocrine function. To identify the compounds that activate PR signaling, a PR-UAS-bla GripTite cell line i.e. PR-UAS-bla HEK 293T (Invitrogen, Carlsbad, CA, USA) containing a beta-lactamase reporter gene under the control of an Upstream Activator Sequence (UAS) was used to screen Tox21 10K compound library.
Tox21 Assay Protocol Summary: PR-UAS-bla HEK 293T cells were dispensed at 3,000 cells/5 uL of assay medium containing 2% charcoal stripped FBS per well into black wall/clear-bottom 1536-well plates using a Multidrop Combi (ThermoFisher Scientific, Waltham, MA) dispenser. After the assay plates were incubated at a 37C and 5% CO2 for 6hr, 23 nL of compounds dissolved in DMSO, positive controls or DMSO only was transferred to the assay plate by a Pintool station (Kalypsys, San Diego, CA). The plates were incubated at 37C and 5% CO2 for 16hr. Then 1 uL of LiveBLAzer B/G FRET substrate was added using a BioRAPTR FRD (Flying Reagent Dispenser, Aurora Discovery, San Diego, CA). After the plates were incubated at room temperature for 2 hours, fluorescence intensity was measured by an Envision plate reader (PerkinElmer, Shelton, CT).
On the % scale 0 is the no-effect control and ±100 the full control effect; potency means the concentration at half of the fitted maximal effect.

Sequence of Progesterone receptor (Homo sapiens) (P06401 whole entry, looked up): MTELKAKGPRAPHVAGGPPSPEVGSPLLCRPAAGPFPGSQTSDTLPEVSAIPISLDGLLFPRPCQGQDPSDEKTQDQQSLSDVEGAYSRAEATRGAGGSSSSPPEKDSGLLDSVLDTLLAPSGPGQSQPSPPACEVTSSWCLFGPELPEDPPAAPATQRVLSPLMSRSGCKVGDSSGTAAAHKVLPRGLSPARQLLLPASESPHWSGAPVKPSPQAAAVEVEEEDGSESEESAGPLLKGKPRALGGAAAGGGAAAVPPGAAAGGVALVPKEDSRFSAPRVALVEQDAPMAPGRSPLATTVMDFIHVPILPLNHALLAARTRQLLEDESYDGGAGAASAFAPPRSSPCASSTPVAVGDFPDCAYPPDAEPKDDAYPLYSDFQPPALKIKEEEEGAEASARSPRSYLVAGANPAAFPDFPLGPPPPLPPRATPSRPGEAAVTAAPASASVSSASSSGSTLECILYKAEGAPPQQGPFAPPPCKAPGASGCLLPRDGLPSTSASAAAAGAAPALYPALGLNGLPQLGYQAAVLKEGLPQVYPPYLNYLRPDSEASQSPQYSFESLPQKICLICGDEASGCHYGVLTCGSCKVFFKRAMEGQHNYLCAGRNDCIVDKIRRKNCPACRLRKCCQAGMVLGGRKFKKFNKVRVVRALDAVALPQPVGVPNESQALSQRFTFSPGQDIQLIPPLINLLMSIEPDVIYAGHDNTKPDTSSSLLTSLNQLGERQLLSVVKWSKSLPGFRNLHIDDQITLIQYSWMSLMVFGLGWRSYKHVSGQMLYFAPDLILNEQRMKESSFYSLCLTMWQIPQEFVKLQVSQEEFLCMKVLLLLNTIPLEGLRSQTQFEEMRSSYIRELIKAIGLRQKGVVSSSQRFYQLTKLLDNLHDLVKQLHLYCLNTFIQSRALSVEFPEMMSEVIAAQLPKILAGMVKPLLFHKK

Compound	activation	Potency
Nc1ccccc1C(=O)OCC(O)CO (stereo not given)	-2.61% [at 42.5 µM]	–
CC(C)C1(C)N=C(c2ncccc2C(=O)O)NC1=O (stereo not given)	-0.0288%	–
C[C@]12CC[C@H]3[C@@H](CCC4=CC(=O)CC[C@@H]43)[C@@H]1CC[C@@H]2OC(=O)CCc1ccccc1	–	1.5 µM (active)
C[N+](C)(C)CC1CO1 (stereo not given)	2.74%	–
CC(C)c1ccc(OP(=O)(Oc2ccc(C(C)C)cc2)Oc2ccc(C(C)C)cc2)cc1	–	inactive
CCCCCCCCCCCCCCCl	-0.133%	–
CCOC(=O)NC(O)C(Cl)(Cl)Cl (stereo not given)	-0.631% [at 42.5 µM]	–
N#CC1(N=NC2(C#N)CCCCC2)CCCCC1	-0.303%	–
CCCCCBr	-0.009%	–
CCCN(CCC)C(=O)Cc1c(-c2ccc(Cl)cc2)nc2ccc(Cl)cn12	5.97% [at 42.5 µM]	–
CCCCCCCCn1sccc1=O	-11.1%	–
CCCCCCCCCCCCN=C(N)N	2.06% [at 3.27 µM]	–
CC(Cc1ccccc1)NCc1ccccc1Cl (stereo not given)	-1.25% [at 42.5 µM]	–
CCN(C(C)=O)c1cccc(-c2ccnc3c(C#N)cnn23)c1	-0.648% [at 42.5 µM]	–
O=C(O)c1cc(Cl)ccc1Cl	0.0709%	–
CCCC[P+](CC)(CCCC)CCCC (tested in a mixture with another compound)	-0.257%	–
O=C1c2ccccc2C(=O)N1SC(Cl)(Cl)Cl	7.92%	–
CCC1(CC)C(=O)NC(=O)NC1=O	-0.608% [at 42.5 µM]	–
COc1cc(CC#N)cc(OC)c1OC	0.0847% [at 42.5 µM]	–
c1ccc2sc(SNC3CCCCC3)nc2c1	–	inactive

Compound	activation	Potency
COC(=O)Cc1ccccc1	0.0955%	–
C[N+](C)(C)CCOC(=O)C(O)(c1ccccc1)c1ccccc1	-0.133% [at 42.5 µM]	–
O=C=NC1CCCCC1	-0.757%	–
CC(C)(C)c1ccc(CCOc2ncnc3ccccc23)cc1	0.169%	–
CC(C)c1ccc(NC(=O)N(C)C)cc1	-2.06%	–
CC(C)(C)N(NC(=O)c1ccc(Cl)cc1)C(=O)c1ccccc1	-4.85%	–
CC[N+]1(C)CCCC(OC(=O)C(O)(c2ccccc2)c2ccccc2)C1 (stereo not given)	-0.607% [at 42.5 µM]	–
C[N+]1(CCC(C(N)=O)(c2ccccc2)c2ccccc2)CCCCC1	0.224% [at 42.5 µM]	–
CCc1ccccc1N	0.237%	–
Cc1nc(N(C)C)nc(OC(=O)N(C)C)c1C	-1.25%	–
CCC1(CCC(C)C)C(=O)NC(=O)NC1=O	2.54%	–
Cc1ccc(N)c(C)c1	–	inactive
CC1(C)CC(=O)CC(C)(C)N1[O]	0.385%	–
FC(F)OC(F)(F)C(F)Cl (stereo not given)	0.669%	–
CCCBr	-0.134%	–
CCOP(=S)(OCC)SCSc1cc(Cl)ccc1Cl	-0.899%	–
O=S(=O)(c1ccccc1)c1ccccc1	-1.42%	–
Cc1ccc2c(C)cccc2c1	-2.45%	–
O=[N+]([O-])O[C@H]1CO[C@H]2[C@@H]1OC[C@H]2O[N+](=O)[O-]	-1.57% [at 42.5 µM]	–
NP(N)(=O)NC(=O)c1ccc(F)cc1	-0.0745% [at 42.5 µM]	–
